Source: PubChem BioAssay AID588689 (Southern Research Specialized Biocontainment Screening …, 2011)
Hit rate of the full screen: of about 340,000 compounds, about 1,000 (0.29%) were called active. Rule as the data show it: inconclusive = inhibition above about 29% without an active follow-up result; inactive = below that. Only a sample is shown. Entries with a potency or affinity are not part of this list.

Molecular target: Genome polyprotein (Dengue virus type 2 (strain 16681-PDK53)) (UniProt P29991)
Assay: Dengue-2 NS5 methyltransferase inhibitors, primary screen, biochemical, confirmation dose response (AID 588689)
Settings: Dengue-2 NS5 methyltransferase capping enzyme assay, at 25 µM, stronger effect = higher value
[1] = measured here: pilot screen replicate inhibition

Chain of Genome polyprotein (Dengue virus type 2 (strain 16681-PDK53)) (P29991 whole entry, looked up): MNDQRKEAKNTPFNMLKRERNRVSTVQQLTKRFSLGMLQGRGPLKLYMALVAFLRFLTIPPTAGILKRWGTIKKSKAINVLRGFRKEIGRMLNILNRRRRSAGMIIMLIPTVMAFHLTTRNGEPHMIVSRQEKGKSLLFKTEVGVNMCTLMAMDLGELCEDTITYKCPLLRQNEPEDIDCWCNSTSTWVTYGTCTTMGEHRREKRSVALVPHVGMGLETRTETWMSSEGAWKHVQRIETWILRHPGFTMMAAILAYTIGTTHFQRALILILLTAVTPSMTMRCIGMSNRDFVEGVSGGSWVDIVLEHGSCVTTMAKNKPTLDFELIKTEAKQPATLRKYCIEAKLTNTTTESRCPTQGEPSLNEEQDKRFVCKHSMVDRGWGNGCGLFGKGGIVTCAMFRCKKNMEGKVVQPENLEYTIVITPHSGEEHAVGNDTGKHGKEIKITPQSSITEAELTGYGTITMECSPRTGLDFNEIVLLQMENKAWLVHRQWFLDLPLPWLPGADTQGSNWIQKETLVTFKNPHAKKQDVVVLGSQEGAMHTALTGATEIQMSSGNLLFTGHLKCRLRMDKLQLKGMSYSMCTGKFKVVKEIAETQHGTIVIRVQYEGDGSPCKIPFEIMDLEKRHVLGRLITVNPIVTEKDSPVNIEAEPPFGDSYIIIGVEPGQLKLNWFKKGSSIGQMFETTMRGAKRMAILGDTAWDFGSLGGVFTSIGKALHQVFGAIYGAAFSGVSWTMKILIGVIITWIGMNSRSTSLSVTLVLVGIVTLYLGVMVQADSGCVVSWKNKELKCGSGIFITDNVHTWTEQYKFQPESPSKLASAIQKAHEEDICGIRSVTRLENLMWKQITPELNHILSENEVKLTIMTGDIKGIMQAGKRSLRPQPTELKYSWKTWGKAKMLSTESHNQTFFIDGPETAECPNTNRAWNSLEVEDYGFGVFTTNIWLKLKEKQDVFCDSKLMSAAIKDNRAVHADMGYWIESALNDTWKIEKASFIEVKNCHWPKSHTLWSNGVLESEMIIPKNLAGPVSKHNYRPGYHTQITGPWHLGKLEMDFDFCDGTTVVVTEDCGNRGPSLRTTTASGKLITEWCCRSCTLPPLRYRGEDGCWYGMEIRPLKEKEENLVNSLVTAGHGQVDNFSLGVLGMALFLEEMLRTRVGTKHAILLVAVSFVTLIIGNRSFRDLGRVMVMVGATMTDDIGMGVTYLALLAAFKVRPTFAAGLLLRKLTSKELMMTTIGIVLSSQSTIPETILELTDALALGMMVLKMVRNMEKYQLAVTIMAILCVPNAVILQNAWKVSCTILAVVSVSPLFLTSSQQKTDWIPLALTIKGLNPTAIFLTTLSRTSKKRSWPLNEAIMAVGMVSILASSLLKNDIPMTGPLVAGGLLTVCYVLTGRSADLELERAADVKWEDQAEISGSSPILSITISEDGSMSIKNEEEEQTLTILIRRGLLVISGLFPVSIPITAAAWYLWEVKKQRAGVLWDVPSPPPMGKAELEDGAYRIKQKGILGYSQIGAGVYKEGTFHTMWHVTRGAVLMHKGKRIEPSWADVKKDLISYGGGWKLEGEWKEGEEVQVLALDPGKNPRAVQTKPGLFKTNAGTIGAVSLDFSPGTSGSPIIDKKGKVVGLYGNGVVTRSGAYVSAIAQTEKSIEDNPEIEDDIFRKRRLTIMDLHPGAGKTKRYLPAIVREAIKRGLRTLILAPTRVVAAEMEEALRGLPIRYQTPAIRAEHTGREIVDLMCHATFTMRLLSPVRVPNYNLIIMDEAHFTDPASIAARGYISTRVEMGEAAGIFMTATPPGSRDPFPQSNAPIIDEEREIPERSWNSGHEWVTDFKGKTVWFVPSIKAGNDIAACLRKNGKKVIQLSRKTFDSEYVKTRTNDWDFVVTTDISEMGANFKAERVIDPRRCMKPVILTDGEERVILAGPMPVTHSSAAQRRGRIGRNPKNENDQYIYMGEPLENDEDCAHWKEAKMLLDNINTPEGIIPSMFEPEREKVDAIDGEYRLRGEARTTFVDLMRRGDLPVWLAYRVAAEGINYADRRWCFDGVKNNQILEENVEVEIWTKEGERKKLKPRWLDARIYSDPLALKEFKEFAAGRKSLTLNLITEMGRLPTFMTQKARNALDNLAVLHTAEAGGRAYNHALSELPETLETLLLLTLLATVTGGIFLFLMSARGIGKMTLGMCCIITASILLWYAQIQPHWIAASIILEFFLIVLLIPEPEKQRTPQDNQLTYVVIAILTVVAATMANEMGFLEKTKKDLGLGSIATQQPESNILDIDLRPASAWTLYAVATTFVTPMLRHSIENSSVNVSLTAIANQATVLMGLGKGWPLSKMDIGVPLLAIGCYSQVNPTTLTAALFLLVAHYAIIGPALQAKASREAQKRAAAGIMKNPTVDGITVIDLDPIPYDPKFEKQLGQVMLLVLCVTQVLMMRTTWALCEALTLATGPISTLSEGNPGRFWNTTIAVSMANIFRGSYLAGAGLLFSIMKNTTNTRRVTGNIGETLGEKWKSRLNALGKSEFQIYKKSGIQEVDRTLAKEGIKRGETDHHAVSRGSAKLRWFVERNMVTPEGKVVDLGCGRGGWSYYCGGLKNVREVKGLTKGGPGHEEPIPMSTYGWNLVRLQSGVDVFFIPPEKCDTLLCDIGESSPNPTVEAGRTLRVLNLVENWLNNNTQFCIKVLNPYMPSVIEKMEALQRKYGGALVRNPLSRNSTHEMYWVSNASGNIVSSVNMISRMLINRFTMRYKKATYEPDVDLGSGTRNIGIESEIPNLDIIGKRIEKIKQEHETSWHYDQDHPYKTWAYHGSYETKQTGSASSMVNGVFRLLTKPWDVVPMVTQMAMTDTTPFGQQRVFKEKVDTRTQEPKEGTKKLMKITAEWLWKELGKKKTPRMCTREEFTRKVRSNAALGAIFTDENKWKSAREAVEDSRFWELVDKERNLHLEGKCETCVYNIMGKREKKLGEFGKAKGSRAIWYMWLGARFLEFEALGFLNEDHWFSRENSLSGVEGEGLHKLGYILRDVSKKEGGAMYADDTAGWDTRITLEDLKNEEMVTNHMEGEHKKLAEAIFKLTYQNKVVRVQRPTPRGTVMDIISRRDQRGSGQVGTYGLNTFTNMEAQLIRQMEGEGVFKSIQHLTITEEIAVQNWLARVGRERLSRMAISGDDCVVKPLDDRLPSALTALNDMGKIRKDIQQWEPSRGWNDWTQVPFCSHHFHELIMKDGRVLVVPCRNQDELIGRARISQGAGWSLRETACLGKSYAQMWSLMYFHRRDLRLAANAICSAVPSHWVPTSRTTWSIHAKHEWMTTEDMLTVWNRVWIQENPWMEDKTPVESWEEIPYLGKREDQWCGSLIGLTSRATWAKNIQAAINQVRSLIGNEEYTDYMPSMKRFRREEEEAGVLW

Structure (SMILES) | inhibition | inhibition [1] [%]
O=C1CCc2cc(S(=O)(=O)Nc3ccccc3)cc3c2N1CCC3 | -5.11% (inactive) | 
CCOc1cccc(N2CCN(CCNC(=O)Nc3ccc(C)cc3)CC2)c1C | -3.11% (inactive) | 
CC(C)N(C(=O)[C@H]1C[C@H](CC(=O)NCc2ccco2)C(=O)N2CCc3c([nH]c4cc(CCC(=O)N(C)C)ccc34)[C@]12C)C(C)C | -2.31% (inactive) | 1.51
Cc1ccc(-c2nnn(CC(=O)N(c3ccccc3F)C(C(=O)NC3CCCC3)c3ccncc3)n2)o1 (configuration not stated) | 5.7% (inactive) | 
COC(=O)c1cc(COC(=O)c2nc3nccc(C)n3n2)oc1C | 0% (inactive) | 
Clc1ccc(-c2csc(-c3ccno3)n2)cc1 | -5.36% (inactive) | 
O=[N+]([O-])c1ccc(NCCCN2CCOCC2)c([N+](=O)[O-])c1 | -5.47% (inactive) | 
COc1ccc(CC(=O)Nc2ccc(S(=O)(=O)Nc3cc(OC)nc(OC)n3)cc2)cc1 | 23.3% (inactive) | 
O=C(O)CCCC(=O)N1CCc2cc(S(=O)(=O)N3CCc4ccccc43)ccc21 | -4.13% (inactive) | 
O=C1CCCCC1(O)Cc1ccc2c(c1)OCO2 (configuration not stated) | -3.89% (inactive) | 
O=c1cc(-c2ccccc2)oc2cccc(O)c12 | -5.07% (inactive) | 
O=c1cc(-c2ccccc2)oc2cc(O)cc(O)c12 | -12.6% (inactive) | 
CC(=O)c1cc2c(cc1NC(=O)Cc1ccsc1)OCO2 | -0.37% (inactive) | 
O=C(C1CC(c2cccc(Br)c2)=NO1)N1CCc2ccccc2C1 (configuration not stated) | -3.92% (inactive) | 
Cc1cccc(OCCn2nc(C(=O)O)c3ccccc3c2=O)c1 | 2.68% (inactive) | 
O=C(O)c1cccc([N+](=O)[O-])c1C(=O)Nc1cccc2ccccc12 | -2.72% (inactive) | 
O=C(Nc1cccc2ccccc12)c1cccc([N+](=O)[O-])c1 | -4.08% (inactive) | 
COc1cc(CN=Cc2c(O)n(Cc3ccccc3)c(=S)[nH]c2=O)cc(OC)c1 | 10.8% (inactive) | 
COc1c(O)ccc(/C=N/NC(=O)c2ccc3c(c2)OCCO3)c1[N+](=O)[O-] | 2.38% (inactive) | 
COc1c(O)ccc(/C=N\NC(=O)c2ccc3c(c2)OCO3)c1[N+](=O)[O-] | 12.7% (inactive) | 

Structure (SMILES) | inhibition | inhibition [1] [%]
O=C(c1cc(-c2ccncc2)nc2ccc(Cl)cc12)N1CCN(C(=O)C2CCCO2)CC1 (configuration not stated) | -1.35% (inactive) | 
CC/C=C\C/C=C\C/C=C\CCCCCCCC(=O)O | 2.2% (inactive) | 
COC1=CC(=O)C=C(OC)C1=O | -8.21% (inactive) | 
CN(CC(=O)Nc1ccccc1Cl)C(=O)CSc1nnc(-c2ccco2)o1 | -1.47% (inactive) | 
CN1CCN(NC(=O)c2cc(S(=O)(=O)N3CCOCC3)c(Cl)cc2Cl)CC1 | 1.45% (inactive) | 
O=C(NC(C(=O)c1ccccc1)N1CCOCC1)c1cccs1 (configuration not stated) | -6.21% (inactive) | 
CCCCN1C(=O)N(CCc2ccc(F)cc2)S(=O)(=O)c2cc(C(F)(F)F)ccc21 | -0.33% (inactive) | 1.51
Cc1cccc2nc3ccccc3nc12 | -0.76% (inactive) | 
COc1ccc2nc3ccccc3nc2c1N | 40.2% (inactive) | 
NC(=O)c1ccc(=O)n(Cc2ccc(F)c(F)c2)c1 | -1.31% (inactive) | 
Cc1ccc(N)cc1O | -2.91% (inactive) | 
Cc1cc(C(c2ccc(O)cc2)c2cc(C)c(O)cc2C)c(C)cc1O | -0.79% (inactive) | 
Cc1ccc(CNC(=O)C(C(=O)NCc2ccc(C)o2)c2ncc(C(F)(F)F)cc2Cl)o1 | -13.8% (inactive) | 
COc1ccc(Br)cc1C(=O)NC(=S)Nc1ccc(Cl)c(C(=O)O)c1 | 4.69% (inactive) | 
COc1ccc(Br)cc1/C=C/C(=O)NC(=S)Nc1ccc(CN2CCOCC2)cc1 | -10.4% (inactive) | 
CC1(C)OC(=O)C(=NNc2ccccc2)C(=O)O1 | -0.73% (inactive) | 
c1ccc(NN=C2c3ccccc3-c3ccccc32)cc1 | -1.94% (inactive) | 
COc1ccc(N(C)C(=O)c2ccc3c(c2)nnn3C)cc1 | -4.51% (inactive) | 
O=C(CN1CCOCC1)Nc1ccccc1NC(=O)C1CCN(c2ncccn2)CC1 | -11.3% (inactive) | 
COC(=O)[C@@]1(Cc2ccccc2)[C@H]2C(=O)N(C)C(=O)[C@H]2[C@H]2CN=C(SCc3ccc(C)cc3)N21 | 1.99% (inactive) | 0.61

Structure (SMILES) | inhibition | inhibition [1] [%]
Cc1csc(/C(=N/OC(=O)c2ccco2)C(N)=O)n1 | -32.5% (inactive) | 
N/C(=N\OC(=O)c1ccco1)c1ccc(Br)cc1 | -5.29% (inactive) | 
O=C(CCCOc1cccc(Br)c1)NCCOc1ccccc1 | -4.07% (inactive) | 
Cn1c(=O)c2sccc2n(CC(=O)NCCC2=CCCCC2)c1=O | -7.27% (inactive) | 
CCN(CC)Cc1nc2c(c(=O)[nH]1)C1(CCCCC1)Cc1ccccc1-2 | -5.55% (inactive) | 
O=Cc1ccc(-c2ccccc2C(=O)O)o1 | -2.22% (inactive) | 
COC(=O)c1ccc(N2NC(=O)/C(=C/c3ccc(OC)c(OC)c3)C2=O)cc1 | 34.3% (inactive) | 
COC(=O)c1ccc(N2NC(=O)/C(=C/c3cc(OC)c(O)c(OC)c3)C2=O)cc1 | -24.8% (inactive) | 
O=C1NN(c2cccc(Br)c2)C(=O)/C1=C/c1ccc(-c2cc([N+](=O)[O-])ccc2O)o1 | 70.1% (inactive) | 
COc1ccc(NC(=O)/C(C#N)=C/c2ccc(-c3ccc(Cl)c(C(=O)O)c3)o2)cc1 | 3.44% (inactive) | 
Cc1nnc(NC(=O)c2ccc3c(c2)OCO3)s1 | 8.19% (inactive) | 
Cc1noc(C)c1CSCC(=O)Nc1nc2ccc(S(C)(=O)=O)cc2s1 | -2.95% (inactive) | 
N#CCC(=O)N/N=C/c1ccc(OS(=O)(=O)c2ccccc2)cc1 | -3.76% (inactive) | -2.42
COC(=O)Cn1c(CCS(=O)(=O)c2ccc(Cl)cc2)nc2ccccc21 | -5.46% (inactive) | 
Cc1ccc(-c2cnc3ccccc3n2)cc1C | -6.51% (inactive) | 
O=C(Nc1ccc2c(c1)OCO2)c1n[nH]c(=O)c2ccccc12 | 11.1% (inactive) | 
CSCCC(NC(=O)C1CC1)c1nc2ccccc2[nH]1 (configuration not stated) | -5.48% (inactive) | 
C[C@H](NC(=O)c1nc[nH]c1C(=O)N1CCN(C(=O)OC(C)(C)C)CC1)C(=O)OCc1ccccc1 | -2.48% (inactive) | 
